Experimental findings from PubChem BioAssay AID504467 (National Center for Advancing Translational Sciences (NCATS), 2011) are described below.

Molecules are shown by their SMILES. Among all 330,000 compounds or so, about 7,700 (2.3%) were called active. Inconclusive results (about 26%) are left out. Shown is part of a subset that was picked to be rich in actives. Unmarked numbers belong to inactive results. The call rests on the fitted dose curve; in most records, active means well fitted inhibition curve with a large enough effect; inconclusive means small, poorly fitted or top-dose-only effect, or effect the other way; inactive means flat fitted curve, though single readings scatter.
On the % scale 0 is the no-effect control and ±100 the full control effect; potency means the concentration at half of the fitted maximal effect.

This assay is described as follows: qHTS screen for small molecules that inhibit ELG1-dependent DNA repair in human embryonic kidney (HEK293T) cells expressing luciferase-tagged ELG1. Further: nearly all actives have a fitted effect of over 55% in size. To be noted: HEK293T ELG1-luciferase reporter, luminescence, 16 h, DNA damage induced by 5-fluorouridine; series mostly up to 46.1 µM; activity change, negative = inhibition: at the top concentration. The text has this:
NIH Molecular Libraries Probe Production Network [MLPCN] NIH Chemical Genomics Center [NCGC] MLPCN Grant: 1 R03 MH092164-01 Assay Provider: Kyungjae Myung, NHGRI, NIH Keywords: MLPCN, qHTS, NCGC, genotoxicity, cancer Assay Overview: Cancer cells divide rapidly compared to normal cells in the body. During cell division, cancer cells need to duplicate their genome by DNA replication. The failure of genome duplication leads to cancer cells' death. Therefore, inhibitors of DNA replication could specifically kill cancer cells. Based on this concept, many chemotherapeutic agents were developed and have been used to treat cancer patients. However, there are a limited number of agents available in the clinical setting, and some of those that do exist have low efficacy and severe side effects. Therefore, if we can find the compounds that effectively block DNA replication either by directly damaging DNA or by inhibiting other cellular mechanisms, the options for cancer treatment will be broadened. With this in mind, we developed a quantitative high-throughput ELG1-luciferase reporter gene assay. Small molecules that specifically block ELG1 function in response to DNA damage can be identified by monitoring the suppression of luciferase activity. Since ELG1 defines a pathway for repairing DNA damage, agents blocking ELG1 function can be used to sensitize cancer cells to chemotherapeutic agents whose mechanism of action involves the induction of DNA damage.
Assay Protocol Summary: For genotoxicity screening, 2,000 cells in 4 uL/well were dispensed into white, solid-bottom 1536-well plates using a solenoid-based dispenser. Following transfer of 1 uL 5-Fluorouridine and 23 nL compound or DMSO vehicle by a pin tool, the plates were incubated 16 hr at 37 °C and 5% CO2. 5 ul ONE-Glo (Promega) was then added to each plate and following a 30 min incubation at room temperature, luciferase activity was quantified on a ViewLux CCD-based plate reader.
For orientation: In qHTS, concentration-response curves come from the screen itself.
In the case of `Cn1c(=O)c2c(nc(NCCNC(=O)c3ccco3)n2Cc2ccccc2F)n(C)c1=O`, the “activity change, negative = inhibition” value was -4.05%.

Consider `Cn1cccc1/C=N/NC(=O)CNc1cccc2ccccc12`, for which the Potency is 13 µM (active).

`CC[C@]1(c2ccccc2OC)C(=O)N(C(=O)OC)N1C(=O)OC`: the “activity change, negative = inhibition” value is 4.37%.

Consider `CCN(CC)c1ccc(/C=N/NC(=O)c2cnccn2)c(O)c1`, for which the Potency is 1.46 µM (active).

On to `CCc1ccnc(NC(=O)Nc2ccc(OCc3ccccc3)cc2)c1`, for which the “activity change, negative = inhibition” value was 11.6%.

On to `CCN(CC)C(=O)[C@H]1C[C@H](CC(=O)NCC23CC4CC(CC(C4)C2)C3)C(=O)N2CCc3c([nH]c4cc(CCC(=O)N(C)C)ccc34)[C@]12C`, for which the “activity change, negative = inhibition” value was -9.18%.

On to `COc1ccc2nc(/N=C(\N)NC(=O)Nc3ccccc3)nc(C)c2c1`, for which the “activity change, negative = inhibition” value was -16.6%.

`O=C(COc1ccc(S(=O)(=O)N2CCCCC2)cc1)NCc1ccccn1`: the “activity change, negative = inhibition” value was -4.87%.

For `CCC(C)(C)n1nnnc1C(c1cccs1)N1CCN(c2nc3ccccc3s2)CC1` (configuration not stated), the Potency is 20.6 µM (active).

`Cc1nn(C)c(C)c1NS(=O)(=O)c1ccc(OC(F)(F)F)cc1`: the “activity change, negative = inhibition” value was 0.543%.

For the compound `CN(CC(=O)Nc1cccc(F)c1)C(=O)C1=COCCO1`, the “activity change, negative = inhibition” value is 1.14%.

Regarding `CCOC(=O)c1c(-c2ccccc2)csc1NC(=S)NC(=O)c1ccccc1`, the “activity change, negative = inhibition” value is -14%.

With `COc1ccccc1N1CCN(C(=O)c2cc3c(-c4ccc(Cl)cc4)nn(C)c3s2)CC1`, the Potency was 11.6 µM (active).

Take `Cc1ccc(C(=O)COC(=O)CCN2C(=O)C3C4CCC(C4)C3C2=O)cc1C` (configuration not stated): the “activity change, negative = inhibition” value is -2.83%.

As to `CCOc1ccc(NC(=O)c2cccc3c2C(=O)N(CC2CCCO2)C3)cc1` (configuration not stated), the “activity change, negative = inhibition” value was 20.6%.

With `COc1ccccc1N1CCN(C(=O)Cn2nnc(-c3cccs3)n2)CC1`, the “activity change, negative = inhibition” value is -16%.

As to `CCCCOc1ccc(C(=O)NN2CCN(C)CC2)cc1`, the “activity change, negative = inhibition” value was 17.4%.

As to `O=C(c1cccs1)N1CCN(Cc2ccc3c(c2)OCO3)CC1`, the “activity change, negative = inhibition” value was -19.8%.

`COc1ccc(Cn2c(=S)[nH]c3cc(C(=O)NCCCN4CCOCC4)ccc3c2=O)cc1`: the “activity change, negative = inhibition” value is -1.8%.

Take `CC(/C=C/c1ccco1)=N/NC(=O)C1COc2ccccc2O1` (configuration not stated): the “activity change, negative = inhibition” value was -4.86%.

In the case of `Cc1ccc(CNC(=O)Cn2cnc3c(NCc4ccccc4)ncnc32)o1`, the “activity change, negative = inhibition” value was -20.6%.

With `COc1cccc(NC(=S)NCCCN2CCOCC2)c1`, the “activity change, negative = inhibition” value is 16.7%.

For `COc1ccccc1N1CCN(C(=O)C2Cc3ccccc3CN2C(=O)c2ccco2)CC1` (configuration not stated), the “activity change, negative = inhibition” value was 8.8%.

Consider `CC(C)(C)NC(=O)C(c1ccc(Cl)cc1)N(CCO)C(=O)c1snc(C(N)=O)c1N` (configuration not stated), for which the “activity change, negative = inhibition” value is -6.16%.

Turning to `CNC(=O)c1ccsc1NC(=O)c1ccc(S(=O)(=O)N2CCc3ccccc32)cc1`, the Potency was 18.4 µM (active).

`COC(=O)c1ccc(CN2C(=O)NC(c3ccccc3)(c3ccccc3)C2=O)o1`: the “activity change, negative = inhibition” value was 2.4%.

Turning to `Cc1cc(C)n2nc(C(=O)Nc3cccc(S(=O)(=O)N4CCOCC4)c3)nc2n1`, the “activity change, negative = inhibition” value is 14.6%.

`CCOc1ccc(NC(=O)COc2ccc(C(=O)N3CCC(C(N)=O)CC3)cc2OC)cc1`: the “activity change, negative = inhibition” value was 0.553%.

As for `Cc1ccc(/C=N/NC(=O)c2cc3ccccc3cc2O)o1`, the “activity change, negative = inhibition” value was 14.5%.

Consider `COc1cccc(NC(=O)CSc2nnc(C3CCCCC3)n2N)c1`, for which the “activity change, negative = inhibition” value is 19.8%.

`CCC(C)NC(=O)c1ccc(NC(=O)CC2SC(N3CCCCC3)=NC2=O)cc1` (configuration not stated): the “activity change, negative = inhibition” value was 12.6%.

On to `CSc1ccccc1C(=O)OCC(=O)N1CCN(C(C)=O)CC1`, for which the “activity change, negative = inhibition” value is 6.83%.

With `O=C(c1cccs1)n1nc(NCc2ccccc2)nc1NCc1ccccc1`, the Potency was 25.9 µM (active).

In the case of `Cn1cc(C(=O)c2ccc(Cl)cc2Cl)cc1C(=O)NN`, the “activity change, negative = inhibition” value is 0.667%.

Turning to `CC(OC(=O)c1ccc([N+](=O)[O-])cc1)C(=O)NCC1CCCCC1` (configuration not stated), the “activity change, negative = inhibition” value was -18.6%.

`CN(CCNC(=O)c1cc2c(-c3ccccc3F)nn(C)c2s1)C1CCCCC1`: the “activity change, negative = inhibition” value was -7.81%.

As to `CCc1nc(N2CCN(c3nc(C)cc(C)n3)CC2)c2oc3ccccc3c2n1`, the “activity change, negative = inhibition” value was 5.17%.

As for `Cc1ccc(C(=O)OCC(=O)N2CCCCCC2)cc1S(=O)(=O)N1CCOCC1`, the “activity change, negative = inhibition” value was 6.02%.

With `CCn1cc(C(=O)NCCO)c(=O)c2cc(F)c(N3CCN(C)CC3)cc21`, the “activity change, negative = inhibition” value was 12.3%.

With `O=C(c1cn(-c2ccccc2)nc1-c1cccnc1)N1CCCCC1`, the “activity change, negative = inhibition” value is -0.348%.

In the case of `COc1cc(OC)cc(C(=O)NNC(=O)Cc2cccs2)c1`, the “activity change, negative = inhibition” value was 19%.

`COCCOC(=O)C1=C(C)N=c2s/c(=C\c3cccs3)c(=O)n2C1c1cccs1` (configuration not stated): the Potency is 14.6 µM (active).

Regarding `CCC(C)[C@H](NC(=O)N1CCn2c1nc1ccccc12)C(=O)NCc1ccc(OC)cc1` (some centres not stated), the “activity change, negative = inhibition” value was 7.99%.

As to `COc1ccc2[nH]c3c(c2c1)CCN1C(=O)C(CC(=O)NCCCN(C)C)C[C@H](C(=O)N2CCOCC2)[C@@]31CCC1CCCC1` (some centres not stated), the “activity change, negative = inhibition” value is 10.8%.

Turning to `N#Cc1c(NC(=O)CCCN2C(=O)c3ccccc3C2=O)oc(-c2ccccc2)c1-c1ccccc1`, the Potency is 7.94 µM (active).

Take `Cc1cc(-c2ccccc2)n2nc(C)c(-c3ccccc3)c2n1`: the “activity change, negative = inhibition” value is 29.7%.

In the case of `CCOC(=O)N1CCN(C(=O)c2ccc3c(=O)n(CCc4ccc(OC)c(OC)c4)c(=O)[nH]c3c2)CC1`, the “activity change, negative = inhibition” value was -21.5%.

As for `Oc1ccc2ccccc2c1N=Nc1nccs1`, the Potency was 3.66 µM (active).

`Cc1ccc(C2=NN(C(=O)COc3ncnc4ccccc34)C(c3ccco3)C2)cc1` (configuration not stated): the “activity change, negative = inhibition” value is 6.64%.

As for `CCCCn1c(SCC(=O)NCCc2ccc(OC)c(OC)c2)nc2c1c(=O)n(C)c(=O)n2C`, the “activity change, negative = inhibition” value is 1.48%.

As for `O=C1C(=O)N(CCN2CCOCC2)C(c2cccc(Cl)c2)/C1=C(/O)c1ccc2c(c1)OCO2` (configuration not stated), the “activity change, negative = inhibition” value was 6.98%.

With `O=C(O)c1ccc(NC(=O)c2cn(-c3ccccc3)nc2-c2ccc(Cl)cc2)cc1`, the “activity change, negative = inhibition” value is 23.2%.

Turning to `CCn1nc(C(=O)NNC(=O)C2CSC3(C)CCC(=O)N23)c2ccccc2c1=O` (configuration not stated), the “activity change, negative = inhibition” value was 10.3%.

On to `CN(CC1CCCO1)S(=O)(=O)c1ccc(C(=O)Nc2ccc(F)cc2)cc1` (configuration not stated), for which the Potency was 4.11 µM (active).

As for `COc1ccc(NS(=O)(=O)c2ccc(C)c(C(=O)NCC(c3cccs3)N3CCOCC3)c2)cc1` (configuration not stated), the “activity change, negative = inhibition” value is 8.71%.

Consider `Cc1sc2ncn(CC(=O)NCCCC(=O)N(C)Cc3ccccc3)c(=O)c2c1C`, for which the “activity change, negative = inhibition” value is -3.5%.

Consider `Cc1cc(C)c2nc(N(CCN(C)C)C(=O)/C=C/c3cccs3)sc2c1`, for which the “activity change, negative = inhibition” value was -3.07%.

In the case of `CC(C)COc1ccc(C(=O)NNC(=O)CCC(=O)c2cccs2)cc1`, the “activity change, negative = inhibition” value was 0%.

Consider `COc1cccc2c(N/N=C/c3ccco3)cc(C)nc12`, for which the “activity change, negative = inhibition” value was 17.8%.

Take `NS(=O)(=O)c1ccc(CCNc2nc(C(F)(F)F)nc3ccccc23)cc1`: the Potency is 11.6 µM (active).

In the case of `COc1ccc(N(Cc2cc3ccc(C)cc3[nH]c2=O)S(=O)(=O)c2ccccc2)cc1`, the “activity change, negative = inhibition” value was -22.6%.

As to `CC(C)CCn1c(CN(C)Cc2ccccc2)nc2c1c(=O)n(C)c(=O)n2C`, the Potency is 20.6 µM (active).
